The panel holds about 83,000 compounds, 20% with a hit somewhere; the sample as a whole holds those more often.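 Negative percent growth values reflect cell death: -40 means 40% of the cells present at the start died, and -100 means all died.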 Unmarked numbers belong to inactive results. Active and inactive are the calls of the source. Rule for the calls: active = growth percent below 10; inactive = the rest.

Holding throughout (test): NCI-60 one-dose screen, 48 h (100 = growth as untreated, 0 = no growth, -100 = all killed)
Details in all cases: 10 µM unless noted

For assay [1], the system named is NCI-H23 lung.
The subject of assay [2] is NCI-H226 lung.
Assay [3] deals with NCI-H322M lung.
Assay [4] relates to HOP-62 NSCLC.
Assay [5] relates to NCI-H460 lung.
Assay [6] deals with HOP-92 NSCLC.
Assay [7] concerns A549/ATCC NSCLC.
In assay [8] the test system is 786-0 renal.
Assay [9] has as its system COLO 205 colon.
In assay [10] the test system is DU-145 prostate.
For assay [11], the system named is K-562 leukemia.
Assay [12] concerns MALME-3M melanoma.
Assay [13] deals with MDA-MB-231 breast.
Assay [14] relates to RXF 393 renal.
The subject of assay [15] is SF-268 CNS.
Assay [16] concerns SF-295 CNS.
Assay [17] relates to SF-539 CNS.
The subject of assay [18] is UACC-257 melanoma.
The subject of assay [19] is M14 melanoma.

Regarding `c1ccc(-c2nc(Nc3nccnn3)c3ccccc3n2)cc1`, the growth was 90.4% in assay [1]; 87.5% in assay [2]; 98.1% in [3]; 99.8% in assay [4]; 101% in [5]; 105% in [6]. Besides, the growth is 102% in assay [7]; 96.9% in [8]; 107% in assay [9]; 99.5% in assay [10]; 91.1% in [11]; 99.1% in assay [12]. The growth in assay [13] was 91.8%; in [14] it was 96.7%; in assay [15] it was 98%; in [16] it was 98%; in [17], 99.1%; in [18] it was 109%. For the same compound, in assay [19], the growth is 99.3%.

Consider `COc1ccccc1NC(=O)c1sc2nc3c(cc2c1N)C(=O)CCC3`, for which the growth in assay [1] was 66.7%; in assay [2] it was 76.2%; in [3] it was 59.7%; in assay [4], 100%; in [5] it was 19.3%; in assay [6] it was 37.5%. Further, the growth in assay [7] was 34.2%; in assay [8], 89.1%; in assay [9] it was 26.4%; in assay [10], 86.6%; in [11], 41.5%; in [12], 58.2%. Moreover, the growth in [13] is 57.5%; in assay [14] it was 77%; in assay [15], 102%; in assay [16] it was 25.7%; in assay [17], 66.2%; in assay [18], 58.5%. Besides, in assay [19], the growth was 47.1%.

`C[C@@H]1CN(c2nc3c(cc2F)c(=O)c(C(=O)O)cn3C(C)(C)C)C[C@H](C)N1`: the growth in assay [1] was 95.2%; in assay [2], 91%; in [3] it was 93.7%; in assay [4], 98.5%; in [5], 107%; in assay [6], 71.6%. The growth in assay [7] is 99.9%; in [8] it was 112%; in assay [9] it was 110%; in [10], 114%; in assay [11] it was 90.8%; in assay [12] it was 91.3%. Moreover, the growth in assay [13] was 88.4%; in assay [14], -17.3% (active); in [15] it was 114%; in assay [16], 96.5%; in assay [17], 107%; in [18] it was 91.2%. In addition, the growth in assay [19] is 98.8%.

In the case of `Nc1ccccc1C#Cc1ccccc1C#Cc1ccc(OCCCCCCOc2ccc(C#Cc3ccccc3C#Cc3ccccc3N)cc2)cc1`, the growth in [1] is 95.3%; in assay [2], 99.6%; in [3], 106%; in assay [4] it was 93.9%; in [5], 114%; in [6] it was 88.8%. The growth in assay [7] is 106%; in assay [8], 89.8%; in assay [9] it was 96.7%; in [10], 121%; in assay [11], 121%; in assay [12], 97.2%. Also, the growth was 86% in assay [13]; 75.3% in assay [14]; 121% in [15]; 106% in [16]; 97.8% in [17]; 101% in [18]. Further, the growth in [19] was 108%.

As to `COC(=O)[C@H](Cc1cn(C)cn1)NC(=O)[C@H](C)NC(=O)Nc1cc(C(F)(F)F)cc(C(F)(F)F)c1`, the growth in [1] is -60.9% [100 µM] (active); in [2], -33.9% [100 µM] (active); in [3], -54.6% [100 µM] (active); in assay [4], -95.3% [100 µM] (active); in [5], -34.3% [100 µM] (active); in assay [6], -95.3% [100 µM] (active). Moreover, the growth in [7] was -25% [100 µM] (active); in assay [8] it was -80.8% [100 µM] (active); in assay [9], -92% [100 µM] (active); in assay [10] it was -80.3% [100 µM] (active); in [11] it was -26.6% [100 µM] (active); in assay [12], -81.3% [100 µM] (active). Also, the growth in [13] is -76.4% [100 µM] (active); in assay [14], -83.1% [100 µM] (active); in assay [15] it was -77% [100 µM] (active); in assay [16], -82.2% [100 µM] (active); in assay [17], -95.1% [100 µM] (active); in [18], -92.9% [100 µM] (active). For the same compound, in assay [19], the growth was -85.2% [100 µM] (active).

For the compound `COc1ccc2cc(C3=CC(=O)CCC3)ccc2c1`, the growth in assay [1] is 91.8%; in assay [2] it was 55.5%; in [3], 93.6%; in assay [4], 112%; in assay [5] it was 110%; in assay [6] it was 83.5%. Further, the growth in assay [7] is 82.6%; in [8], 90.5%; in assay [9] it was 99.9%; in [10], 103%; in assay [11], 105%; in assay [12], 114%. Moreover, the growth in assay [13] is 99.6%; in assay [14], 99.4%; in assay [15] it was 103%; in [16], 110%; in assay [17] it was 95.7%; in assay [18], 96.6%. The growth in assay [19] is 104%.

On to `O=CNc1ccc2c(c1)Cc1cc([N+](=O)[O-])ccc1-2`, for which the growth in assay [1] was 37.9%; in assay [2], 66.5%; in [3], 9.9% (active); in assay [4] it was 26.5%; in assay [5], 15.8%; in [6], 42.4%. The growth is 18.6% in assay [7]; 38.1% in assay [8]; 1.14% (active) in assay [9]; 0.835% (active) in assay [10]; 21.3% in assay [11]; 11.4% in assay [12]. Besides, the growth is 34.4% in [13]; -14.6% (active) in assay [14]; 42% in assay [15]; 16.3% in assay [16]; 27.9% in [17]; 59.3% in assay [18]. Besides, the growth in assay [19] is -15.7% (active).

With `Cc1cc(=O)oc2cc(OCCn3c(C)nn(-c4ccc(Cl)cc4)c3=O)ccc12`, the growth in [1] was 45.8%; in assay [2], 50.1%; in assay [3] it was 58.7%; in [4], 27.4%; in [5], 17.2%; in assay [6], 47.4%. Moreover, the growth in [7] was 30.2%; in assay [8] it was 32.9%; in [9], 10.6%; in [10], 21.6%; in [11], 16.3%; in [12], 32.9%. In addition, the growth in [13] was 47.5%; in [14], 37.4%; in [15], 50.3%; in assay [16] it was 14%; in [17], 29.5%; in [18], 22.5%. Moreover, the growth in assay [19] was 14.7%.

For `CCc1nn2c(-c3ccc(Cl)cc3C)c(-c3cc(OC)c(OC)c(OC)c3)nc2s1`, the growth in assay [1] is 88.9%; in assay [2], 87%; in [3], 69.7%; in assay [4], 84.7%; in [5] it was 84.8%; in assay [6] it was 58.1%. Further, the growth in assay [7] is 82.7%; in [8], 72.9%; in [9], 81.2%; in assay [10], 91.7%; in assay [11], 78.4%; in [12], 68%. Moreover, the growth is 73.8% in assay [13]; 85.2% in assay [14]; 93.4% in assay [15]; 95.3% in [16]; 92.6% in [17]; 103% in assay [18]. For the same compound, the growth in assay [19] was 76.7%.

`COP(=O)(OC)C(c1ccccc1)(c1ccccc1)c1ccccc1`: the growth is 104% in assay [1]; 83.8% in assay [2]; 95.4% in assay [3]; 93.8% in assay [4]; 108% in assay [5]; 62.8% in assay [6]. Moreover, the growth in assay [7] is 74.5%; in [8] it was 93.3%; in [9] it was 103%; in [10], 112%; in assay [11] it was 80.7%; in assay [12] it was 103%. For the same compound, the growth is 90.2% in assay [13]; 36.9% in assay [14]; 120% in assay [15]; 60% in assay [16]; 95.9% in [17]; 82.1% in [18]. Also, the growth in assay [19] was 98.7%.

In the case of `CC1CN(CC(O)c2ccc(Br)cc2)CCO1` (stereo not given), the growth in assay [1] is 104%; in assay [2], 109%; in assay [3], 107%; in assay [4] it was 108%; in assay [5], 108%; in assay [6], 82.5%. The growth in assay [7] was 102%; in [8], 102%; in assay [9] it was 98.1%; in [10], 114%; in assay [11], 96.9%; in assay [12], 116%. For the same compound, the growth in assay [13] is 123%; in [14], 124%; in assay [15] it was 99.9%; in assay [16], 112%; in [17], 106%; in assay [18] it was 105%. Besides, in assay [19], the growth was 104%.

Regarding `C/C(=C\CCc1ccoc1)CC/C=C(\C)CCCN1CCOCC1`, the growth in assay [1] is 46.2%; in assay [2], 70.6%; in assay [3], 84.5%; in assay [4], 69.1%; in [5], 54.3%; in assay [6], 57.4%. Besides, the growth is 63.6% in assay [7]; 69.4% in assay [8]; 40.9% in [9]; 73.9% in assay [10]; 20.6% in assay [11]; 55.8% in assay [12]. For the same compound, the growth was 43.7% in [13]; 50.1% in assay [14]; 72.6% in assay [15]; 67.8% in assay [16]; 78.2% in assay [17]; 53.4% in [18]. For the same compound, the growth in assay [19] is 62.6%.

`CC(=O)OCC(=O)[C@@]1(O)CC[C@H]2[C@@H]3CCC4=CC(=O)CC[C@]4(C)[C@@]3(F)[C@@H](O)C[C@@]21C`: the growth in assay [1] was 108%; in [2] it was 68.8%; in [3], 129%; in assay [4], 109%; in assay [5] it was 94%; in [6] it was 66.9%. The growth in assay [7] was 78.4%; in assay [8] it was 116%; in assay [9], 97.8%; in assay [10], 96%; in [11] it was 108%; in assay [12], 120%. The growth is 103% in [13]; 129% in assay [14]; 91.5% in assay [15]; 115% in [16]; 90.8% in assay [17]; 94.6% in assay [18]. In addition, in assay [19], the growth was 85.7%.

Take `ICCC(c1ccccc1)(c1ccccc1)c1ccccc1`: the growth in assay [1] is 65.6%; in assay [2] it was 89.8%; in assay [3], 86.4%; in assay [4], 55.8%; in assay [5], 69.5%; in assay [6], 40.6%. For the same compound, the growth is 59.8% in [7]; 43.8% in assay [8]; -61.5% (active) in assay [9]; 79.1% in assay [10]; -9.2% (active) in [11]; -43.4% (active) in assay [12]. For the same compound, the growth in assay [13] was 41.7%; in [14] it was 28.4%; in assay [15], 62.7%; in assay [16] it was 51.3%; in assay [17], 10.6%; in [18], -62.8% (active). Also, in assay [19], the growth is -76.2% (active).

For the compound `COc1cnc2c(c1)C(=O)c1c-2n(CCCN2CCOCC2)c(=O)c2cc(F)ccc12`, the growth in assay [1] was -15% (active); in assay [2] it was -64.5% (active); in [3] it was 8.18% (active); in assay [4] it was -23% (active); in assay [5] it was -32.9% (active); in assay [6], -13.5% (active). Further, the growth was -29.2% (active) in assay [7]; -60.1% (active) in [8]; -8.99% (active) in assay [9]; 3.8% (active) in [10]; 12.4% in assay [11]; -31.8% (active) in assay [12]. Further, the growth was 40.6% in [13]; -30.1% (active) in assay [14]; 3.55% (active) in assay [15]; -21.1% (active) in assay [16]; -61.4% (active) in [17]; -10.6% (active) in [18]. Besides, the growth in assay [19] was 0.95% (active).

The values are drawn from PubChem BioAssay (NCI).
